Results published in PubChem BioAssay (EPA / NIEHS).
Records with an inconclusive call do not appear. Activity calls are given as the source filed them. Rule for the calls: active = hit-call score of the fitted dose curve at least 0.9, where 1 is the maximum; inconclusive = response in the unintended direction; inactive = score below 0.9.

The molecules below were run on SRY-box transcription factor 17 (SOX17) Protein Expression, Deisenroth Lab, SOX17 (gene 64321) (assay: CCTE_Deisenroth_DEVTOX-GLR_Pluri_SOX17: CCTE's DevTox GLR-Pluri Assay Evaluation of SRY-box transcription factor 17 (SOX17) Protein Expression, Deisenroth Lab (AID 2284427)).
Description: CCTE_Deisenroth_DEVTOX-GLR_Pluri assay is a cell-based, multiplex-readout assay that uses RUES2-GLR, a human pluripotent cell line, with measurements taken at 48 hours after chemical dosing in a 384-well microplateCCTE_Deisenroth_DEVTOX-GLR_Pluri_SOX17 is 1 of 4 assay components calculated from the CCTE_Deisenroth_DEVTOX-GLR_Pluri assay and it measures an the percentage of cells in an endoderm state. Using a type of inducible fluorescent protein reporter, gain-of-signal activity can be used to understand changes in gene expression with fluorescent microscopy. The percentage of SOX17+ cells are determined by calculating the number of SOX17+ cells divided by the cell count. To generalize the intended target to other relatable targets, this assay component is annotated to the transcription factor intended target family, where the subfamily is SRY-related HMG-box.Data from the assay component CCTE_Deisenroth_DEVTOX-GLR_Pluri_SOX17 was analyzed as 1 assay endpoint. The endpoint is the percent SOX17+ cell population minus the 0.2% DMSO control in the CCTE_Deisenroth_DEVTOX-GLR_Pluri assay. This assay endpoint can be referred to as a secondary readout since this assay has produced multiple assay endpoints where this one serves as a measure of endoderm differentiation.
All assay protocols are aligned to the DevTox GLR-Endo assay workflow. Cells are seeded into 384-well microplates for 24 hours prior to initiating differentiation in defined media for a total duration of 48 hours. A total of two chemical exposures are administered in 24-hour intervals during the 48-hour differentiation period. At the assay termination point, cells are fixed and stained with a fluorescent dye demarcating the nucleus. High-content imaging is used to acquire brightfield and fluorescent channel images across 5 fields per well. Cell identification and mean biomarker fluorescence intensities are calculated with image analysis software to determine the total cell counts for viability assessment and the biomarker expression frequency for each lineage-dependent assay. A typical experimental design tests a 10-point concentration series (1 nM - 200 uM) for 28 compounds in single technical replicate. Assay plate controls include non-differentiated pluripotent cells (baseline control), lineage-specific differentiated cells (differentiation control), and DMSO solvent exposed differentiated cells (solvent control). Experiments typically comprise a minimum of four experimental replicates (n=4).
For `CC1=C(/C=C/C(C)=C/C=C/C(C)=C\C(=O)O)C(C)(C)CCC1`, the AC50 was 20.2 µM (active).
With `CNC(=O)c1cc(Oc2ccc(NC(=O)Nc3ccc(Cl)c(C(F)(F)F)c3)cc2)ccn1` the AC50 was 20.9 µM (active).
In the case of `Nc1cccc2c1CN(C1CCC(=O)NC1=O)C2=O` (configuration not stated), the outcome is reported as “inactive”.
In the case of `CN1CCN2c3ccccc3Cc3ccccc3C2C1` (configuration not stated), the AC50 is reported as 57 µM (active).
With `O=C1Cc2cc(CCN3CCN(c4nsc5ccccc45)CC3)c(Cl)cc2N1` the outcome was “inactive”.
In the case of `Cc1ccc(NC(=O)c2ccc(CN3CCN(C)CC3)cc2)cc1Nc1nccc(-c2cccnc2)n1`, the AC50 is reported as 47.4 µM (active).
In the case of `O=c1[nH]c(=O)n([C@H]2C[C@H](O)[C@@H](CO)O2)cc1Br`, the outcome is reported as “inactive”.
In the case of `Cc1nc2sccn2c(=O)c1CCN1CCC(=C(c2ccc(F)cc2)c2ccc(F)cc2)CC1`, the outcome is reported as “inactive”.
`Cc1nc(Nc2ncc(C(=O)Nc3c(C)cccc3Cl)s2)cc(N2CCN(CCO)CC2)n1` was tested, and the AC50 was 0.017 µM (active).
For `O=C(c1ccc(F)cc1)C1CCN(CCn2c(=O)[nH]c3ccccc3c2=O)CC1`, the AC50 was 100 µM (active).
With `COc1cc2ncnc(Nc3ccc(F)c(Cl)c3)c2cc1OCCCN1CCOCC1` the outcome was “inactive”.
In the case of `CCN(CC)CCNC(=O)c1c(C)[nH]c(/C=C2\C(=O)Nc3ccc(F)cc32)c1C`, the AC50 is reported as 1.46 µM (active).
